Assay [1] is described as follows: NCI Yeast Anticancer Drug Screen. Data for the rad50 strain (AID 155).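 Also: 0% = growth of vehicle-only cultures of the same strain.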 As to conditions: S. cerevisiae rad50 strain growth inhibition; at 50.0 µM; hits give high values. A digest of the protocol:
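Relative growth inhibition (compound vs vehicle) was measured in yeast with a defined repair-gene alteration.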

A short description of assay [2]: NCI Yeast Anticancer Drug Screen. Data for the mec2-1 strain (AID 157). To be noted: S. cerevisiae mec2-1 strain, at 50.0 µM, hits give high values. Put shortly: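 Each compound was tested on mec2-1 yeast, a strain altered in DNA damage repair or cell cycle control. Growth inhibition is reported relative to vehicle.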
Assay [3] in a line: NCI Yeast Anticancer Drug Screen. Data for the sgs1 mgt1 strain (AID 161).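 Also: 0% = growth of cultures given vehicle only.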 To be noted: S. cerevisiae sgs1 mgt1 strain, at 50.0 µM, hits give high values. Put shortly:
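Test agents were incubated with a DNA-repair-mutant yeast strain. Growth was then read and compared against vehicle-treated controls.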

Assay [4] in a line: NCI Yeast Anticancer Drug Screen. Data for the cln2 rad14 strain (AID 165).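 Also: 0% = growth equal to vehicle treated cultures.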 As to conditions: S. cerevisiae cln2 rad14 strain, at 50.0 µM, hits give high values. A digest of the protocol:
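Test compounds were added to cln2 rad14 yeast cultures; inhibition of growth was then determined by comparison with vehicle treatment.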

A short description of assay [5]: NCI Yeast Anticancer Drug Screen. Data for the bub3 strain (AID 167). As to conditions: S. cerevisiae bub3 mutant strain, at 50.0 µM, hits give high values. Put shortly: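 Screening used yeast with an engineered genetic alteration affecting cell cycle control. Compound-exposed cultures were compared with vehicle cultures, and reduced growth was taken as inhibition.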

Assay [6] is described as follows: NCI Yeast Anticancer Drug Screen. Data for the mlh1 rad18 strain (AID 175). As to conditions: S. cerevisiae mlh1 rad18 strain growth inhibition; at 50.0 µM; hits give high values. Put shortly:
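Inhibition values reflect reduced growth of mutant yeast versus vehicle-treated controls following compound exposure; the mutations affect DNA damage repair.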

The text below walks through data of PubChem BioAssay (NCI).

About 79,000 compounds went through this panel and 15% of them were active in at least one assay; those are over-represented in the sample as a whole. Unmarked numbers belong to inactive results. Calls of active or inactive are those of the source. Rule as the data show it: active = growth inhibition above about 70%; inactive = the rest.

On to `CN(NC(=O)c1cccs1)C1=NCCN1`, for which the growth inhibition in assay [1] is -25.9%; in assay [2] it was -23.2%; in assay [3], -24.9%; in assay [4], 7.25%; in assay [5], 18.4%; in assay [6] it was -7.7%.

Regarding `OCc1ccc(Cl)cc1Cl`, the growth inhibition in assay [1] was 6.55%; in assay [2] it was -0.25%; in assay [3], -11.4%; in assay [4] it was 10.3%; in assay [5], -51.1%; in assay [6], -27.9%.

Regarding `CCCCCCCCCC(=O)N/N=C/c1cccs1`, the growth inhibition was 0.95% in assay [1]; 24.2% in assay [2]; 3.9% in assay [3]; -12.7% in assay [4]; 35.8% in assay [5]; 15.3% in assay [6].

With `NC(=S)N/N=C/c1ncccc1N`, the growth inhibition in assay [1] is 14.8%; in assay [2] it was 50.6%; in assay [3] it was 39.2%; in assay [4] it was 35%; in assay [5] it was 34.9%; in assay [6] it was -21.7%.

Take `C(=C/c1nnc2ncccn12)/c1ccccc1`: the growth inhibition is -13.8% in assay [1]; -4.85% in assay [2]; -1.5% in assay [3]; -15.7% in assay [4]; 0.05% in assay [5]; -5.4% in assay [6].

As for `CCOC(=O)c1c(C)nc(C)c(C(=O)OCC)c1-c1ccnc2ccccc12`, the growth inhibition was 0.9% in assay [1]; -15.9% in assay [2]; 17.4% in assay [3]; -13% in assay [4]; -3.95% in assay [5]; 5.1% in assay [6].

Regarding `CC(C(=O)c1ccc(Cl)cc1)[n+]1cc(Br)cc(Br)c1` (stereo not given), the growth inhibition in assay [1] is -22.6%; in assay [2] it was -14.2%; in assay [3] it was -9.3%; in assay [4], -19.4%; in assay [5], -21.4%; in assay [6], -10.2%.

As to `O=C1CC2(C(=O)N1CN(Cc1ccccc1)Cc1ccccc1)c1ccccc1-c1ccccc12`, the growth inhibition in assay [1] was 34.5%; in assay [2], 2.1%; in assay [3], -5.55%; in assay [4], 14.1%; in assay [5], -1.1%; in assay [6], 22.4%.

On to `COC(=O)[C@]12CCC(C)(C)C[C@H]1C1=CC[C@@H]3[C@@]4(C)CC[C@H](OC5OC(CO)C(O)C(O)C5OC5OC(CO)C(O)C(O)C5O)C(C)(C)[C@@H]4CC[C@@]3(C)[C@]1(C)CC2` (stereo not given in full), for which the growth inhibition in assay [1] was 89% (active); in assay [2], 90.8% (active); in assay [3], 91.4% (active); in assay [4] it was 90% (active); in assay [5], 90.9% (active); in assay [6] it was 89.5% (active).

Turning to `C=CCC[P+](c1ccccc1)(c1ccccc1)c1ccccc1`, the growth inhibition was 37.2% in assay [1]; 34.1% in assay [2]; 28.2% in assay [3]; -3.4% in assay [4]; 9.1% in assay [5]; 8.75% in assay [6].

With `COC(=O)C(=O)c1c(C(=O)OC)nc2nnc(N)n2c1C1CC1`, the growth inhibition is -5.6% in assay [1]; 11.8% in assay [2]; 7.75% in assay [3]; -17.9% in assay [4]; -5.35% in assay [5]; 4.25% in assay [6].

For `CSC1=Nc2ccccc2N(C)c2c1c(-c1ccccc1)nn2C`, the growth inhibition is 34.8% in assay [1]; 32.1% in assay [2]; 28.8% in assay [3]; 28.6% in assay [4]; 43% in assay [5]; 21.6% in assay [6].

With `O=c1[nH]c2c(Cl)cccc2c2ccccc12`, the growth inhibition in assay [1] is 40.5%; in assay [2], 18.9%; in assay [3], -7.45%; in assay [4] it was -18.1%; in assay [5], -17.9%; in assay [6], 14.3%.

Turning to `C[N+]1(CCC(=O)c2ccco2)CC2CCC(CC2)C1` (stereo not given), the growth inhibition was 3.9% in assay [1]; -18.1% in assay [2]; -37.1% in assay [3]; -24.9% in assay [4]; -68.7% in assay [5]; 0.45% in assay [6].

`CC(C)S1=C2C(=O)CC(C)(C)CC2=Nc2ccccc21` (stereo not given): the growth inhibition in assay [1] was 7.65%; in assay [2] it was -0.65%; in assay [3], 2.95%; in assay [4] it was -1.45%; in assay [5], 15.8%; in assay [6], -27.9%.

Regarding `COc1ccc(/C=C2\C=Cc3ccccc32)cc1OC`, the growth inhibition in assay [1] was -21.8%; in assay [2], -6%; in assay [3], 0.7%; in assay [4], 13.4%; in assay [5], 10.7%; in assay [6], 4.75%.

As for `O=C(O)/C=C/C(=O)Nc1ccc2c(c1)C(O)c1ccccc1-2` (stereo not given), the growth inhibition in assay [1] is -56.4%; in assay [2] it was -12.9%; in assay [3], -1.9%; in assay [4], -45.7%; in assay [5], -7.2%; in assay [6] it was -4.55%.

On to `CCN(CC)C(=O)c1cccc(N)c1`, for which the growth inhibition is 12.6% in assay [1]; -11.3% in assay [2]; 11.5% in assay [3]; 11% in assay [4]; 25.3% in assay [5]; 14% in assay [6].

With `CN1NC(c2ccccc2)NN(C)C1=S`, the growth inhibition in assay [1] is -19.8%; in assay [2], -25.6%; in assay [3], -12%; in assay [4], -16.6%; in assay [5] it was -4.45%; in assay [6], 3.05%.

Turning to `COc1ccc(N2C(=O)C3c4[nH]c5cccc(C)c5c4C4CCC(C(C)(C)C)CC4C3C2=O)cc1` (stereo not given), the growth inhibition is 8.75% in assay [1]; -21.1% in assay [2]; -5.75% in assay [3]; -10.6% in assay [4]; 2.8% in assay [5]; 6% in assay [6].
